Experimental data from PubChem BioAssay (NCI).
About 79,000 compounds went through this panel and 15% of them were active in at least one assay; those are over-represented in the sample as a whole. Unmarked numbers belong to inactive results. Activity calls are given as the source filed them. No stated cut-off is given here; in the data, active means growth inhibition above about 70%; inactive means the rest.

What was measured:
[1] = NCI Yeast Anticancer Drug Screen. Data for the rad50 strain (AID 155);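 further: 0% = growth of vehicle-only cultures of the same strain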; settings: S. cerevisiae rad50 strain growth inhibition, hits give high values
Procedure, shortened: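 Inhibition values express reduced yeast growth in compound-treated cultures relative to vehicle-treated controls.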

[2] = NCI Yeast Anticancer Drug Screen. Data for the mec2-1 strain (AID 157); settings: S. cerevisiae mec2-1 strain, hits give high values
Procedure, shortened: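 Test agents were screened against the mec2-1 yeast strain, with defined DNA repair or cell cycle alteration. Growth was scored as inhibition against vehicle-only controls.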

[3] = NCI Yeast Anticancer Drug Screen. Data for the sgs1 mgt1 strain (AID 161);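 further: 0% = growth of cultures given vehicle only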; settings: S. cerevisiae sgs1 mgt1 strain, hits give high values
Procedure, shortened: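 Inhibition of yeast growth, normalised to vehicle-treated controls, is reported for a strain bearing genetic alterations in DNA damage repair.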

[4] = NCI Yeast Anticancer Drug Screen. Data for the cln2 rad14 strain (AID 165);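 further: 0% = growth equal to vehicle treated cultures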; settings: S. cerevisiae cln2 rad14 strain, hits give high values
Procedure, shortened: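 Growth of compound-exposed yeast (cln2 rad14 genotype) measured and expressed as inhibition relative to vehicle.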

[5] = NCI Yeast Anticancer Drug Screen. Data for the bub3 strain (AID 167); settings: S. cerevisiae bub3 mutant strain, hits give high values
Procedure, shortened: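 Steps: expose the mutant yeast strain to compound; grow alongside vehicle-treated cultures; measure growth; express inhibition against the vehicle cultures.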

[6] = NCI Yeast Anticancer Drug Screen. Data for the mlh1 rad18 strain (AID 175); settings: S. cerevisiae mlh1 rad18 strain growth inhibition, hits give high values
Procedure, shortened: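 In this whole-cell yeast screen, a strain with altered DNA damage repair is challenged with compound, and its growth is measured against matched vehicle-treated controls.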

[7] = at 5.0 µM (retest, dose inferred, filed as 0.5)
[8] = at 50.0 µM (retest, dose inferred, filed as 5.0)

Row | Compound | growth inhibition [1, 7] | growth inhibition [1, 8] | growth inhibition ([1]; at 50.0 µM) | growth inhibition [2, 7] | growth inhibition [2, 8] | growth inhibition ([2]; at 50.0 µM) | growth inhibition [3, 7] | growth inhibition [3, 8] | growth inhibition ([3]; at 50.0 µM) | growth inhibition [4, 7] | growth inhibition [4, 8] | growth inhibition ([4]; at 50.0 µM) | growth inhibition [5, 7] | growth inhibition [5, 8] | growth inhibition ([5]; at 50.0 µM) | growth inhibition [6, 7] | growth inhibition [6, 8] | growth inhibition ([6]; at 50.0 µM)
1 | N=c1scc(-c2ccccc2)n1/N=C/c1cccnc1 | 1% | 95% (active) | 96.6% (active) | 3% | 96% (active) | 86.3% (active) | 7% | 98% (active) | 96.5% (active) | 11% | 95% (active) | 96.2% (active) | 5% | 96% (active) | 50.6% | -14% | 96% (active) | 95.8% (active)
2 | NC(=Nc1ccccc1)c1ccc2c(c1)c1c(n2Cc2ccccc2)CCCC1 | -9% | 99% (active) | 99.3% (active) | -7% | 97% (active) | 99.2% (active) | -5% | 99% (active) | 99.6% (active) | -5% | 94% (active) | 94.9% (active) | -2% | 92% (active) | 98.2% (active) | -1% | 99% (active) | 99.7% (active)
3 | CC(C)(C)[Si](C)(C)OCC1OC(n2cc(I)c(N)nc2=O)C(O[Si](C)(C)C(C)(C)C)C1O[Si](C)(C)C(C)(C)C (configuration not stated) | 48% | 97% (active) | 27.1% | 9% | 98% (active) | 60.8% | 85% (active) | 98% (active) | 36.1% | 1% | 51% | 32.3% | 9% | 99% (active) | 38.4% | 33% | 94% (active) | 86.7% (active)
4 | CCOC(=O)c1c(N)c(=O)n2c3c(cccc13)CC2 | 0% | 92% (active) | 96.9% (active) | -2% | 98% (active) | 97.5% (active) | 0% | 99% (active) | 97.7% (active) | 7% | 59% | 98.7% (active) | -1% | 79% (active) | 96.8% (active) | 21% | 98% (active) | 98.6% (active)
5 | C[C@]12C/C(=C/C(F)(F)F)C(=O)C[C@@H]1CC[C@@H]1[C@@H]2CC[C@]2(C)[C@@H](C(=O)O)CC[C@@H]12 | 32% | 91% (active) | 31.5% | 92% (active) | 97% (active) | 39.4% | 87% (active) | 95% (active) | 72.1% (active) | 24% | 87% (active) | 55.7% | 89% (active) | 95% (active) | 26.1% | 93% (active) | 96% (active) | 48.4%
6 | O=C(Nc1ccc(/C=C/c2ccc(NC(=O)c3cc(S(=O)(=O)O)c4cccnc4c3O)cc2S(=O)(=O)O)c(S(=O)(=O)O)c1)c1cc(S(=O)(=O)O)c2cccnc2c1O | 19% | 97% (active) | 94.4% (active) | 26% | 97% (active) | 88.7% (active) | 34% | 97% (active) | 93.8% (active) | 9% | 95% (active) | 90.2% (active) | 13% | 98% (active) | 95.9% (active) | 41% | 97% (active) | 91.3% (active)
7 | C=C(C#N)C(=O)OCC(CC)CC.C=C(C#N)C(=O)OCC(CC)CC.CS(C)=O.CS(C)=O.Nc1c(N=Nc2ccc(-c3ccc(N=Nc4cc(S(=O)(=O)[O-])c5ccccc5c4N)cc3)cc2)cc(S(=O)(=O)[O-])c2ccccc12.[Pt+2] | -13% | 98% (active) | 96.8% (active) | 6% | 98% (active) | 96.9% (active) | 1% | 97% (active) | 96.5% (active) | -1% | 98% (active) | 95.8% (active) | 3% | 98% (active) | 92.9% (active) | -6% | 97% (active) | 96.5% (active)
8 | CC(=O)c1ccc(Cl)c(N=Cc2cc(Br)ccc2O)c1 | 55% | 77% (active) | 68.4% | 35% | 81% (active) | 70.4% (active) | 57% | 95% (active) | 67.4% | 34% | 56% | 24.4% | 52% | 98% (active) | 78.2% (active) | 64% | 96% (active) | 61.5%
9 | CCOCCNCc1ccc(Cl)c(Cl)c1 | -145% | -89% | 4.05% | -47% | -51% | 0.1% | -60% | -90% | 2.7% | -51% | -53% | 21.1% | -67% | -50% | -5.85% | -144% | -85% | -7.9%
10 | COc1ccc(/C=C2\CCC/C(=C\c3ccc(OC)cc3)C2=O)cc1 | 26% | -17% | -5.5% | -9% | -17% | -11.3% | 2% | -17% | -2.1% | -21% | -20% | -72.2% | -5% | -5% | 1.05% | -8% | -14% | 9.55%
11 | c1ccc2c(B(c3cccc4ccccc34)c3cccc4ccccc34)cccc2c1 | 0% | 98% (active) | 99.1% (active) | 14% | 99% (active) | 98.9% (active) | -20% | 99% (active) | 98.7% (active) | 3% | 98% (active) | 98.7% (active) | -4% | 99% (active) | 98.8% (active) | 0% | 98% (active) | 97.4% (active)
12 | CC(=O)OC[C@@H](OC(C)=O)[C@H](OC(C)=O)c1cnn(-c2ccccc2)n1 | -3% | -11% | -0.85% | -1% | -6% | 3.15% | -4% | 14% | 3.25% | -1% | -2% | -5.7% | 13% | 29% | 71.8% (active) | 3% | -3% | 12.8%
13 | CC(C)C(=O)/C=C/c1ccc(Cl)cc1Cl | -8% | 46% | 69.8% | -10% | 48% | 71.8% (active) | -16% | 31% | 69.6% | 12% | 36% | 52.5% | -32% | 54% | 69.4% | -5% | 48% | 40.3%
14 | CC(C)=CCC/C(C)=C/CC/C(C)=C/CC/C=C(\C)CC/C=C(\C)CCC[N+](C)(C)[O-] | 14% | 90% (active) | 98.9% (active) | 17% | 91% (active) | 99.4% (active) | 46% | 94% (active) | 99.2% (active) | 5% | 59% | 98.4% (active) | 16% | 95% (active) | 98.8% (active) | 13% | 73% (active) | 99.1% (active)
15 | O=C(c1ccccc1)C1N=NCC1c1ccc([N+](=O)[O-])cc1 (configuration not stated) | 2% | -21% | -3.65% | 11% | 9% | 10.1% | 1% | 47% | 18.2% | 5% | -4% | -4.4% | -5% | 5% | 84.2% (active) | 0% | -4% | 40.6%
16 | Nc1ccc2c(SCc3ccc([N+](=O)[O-])cc3)c3ccccc3nc2c1 | 86% (active) | 84% (active) | 73.5% (active) | 98% (active) | 94% (active) | 87.7% (active) | 40% | 94% (active) | 88.8% (active) | 90% (active) | 93% (active) | 84.5% (active) | 97% (active) | 94% (active) | 84.2% (active) | 96% (active) | 93% (active) | 83.9% (active)
17 | CCCCCCC/C=C/C(=O)OC1C(OC2C(OC(CCCCCCC)CC(=O)OC(CCCCCCC)CC(=O)O)OC(C)C(O)C2O)OC(C)C(O)C1O (configuration not stated) | -18% | 70% (active) | 91.5% (active) | -37% | 57% | 81.8% (active) | -27% | 62% | 92.7% (active) | -40% | 68% | 90.1% (active) | -42% | 94% (active) | 90% (active) | -34% | 95% (active) | 89.5% (active)
18 | CC1=C(C(=O)Nc2cccc(C(F)(F)F)c2)C(c2ccccc2F)C(C(=O)Nc2cccc(C(F)(F)F)c2)=C(C)N1 | 46% | 46% | 78.4% (active) | 46% | 46% | 78.9% (active) | 29% | 29% | 85.9% (active) | 21% | 21% | 85.7% (active) | 37% | 37% | 85.2% (active) | 47% | 47% | 80.4% (active)
19 | CC1(C)OC2OC(/C=C/[N+](=O)[O-])C3OC(C)(C)OC3C2O1 (configuration not stated) | 20% | 98% (active) | 8.25% | 3% | 98% (active) | 10.9% | -17% | 97% (active) | 13.2% | 17% | 99% (active) | 5.45% | -9% | 97% (active) | 4.75% | 17% | 97% (active) | 27.4%
